Screening data deposited in PubChem by several laboratories.
Only some compounds are listed: those with a hit (about 2.6% of all), similar ones and a draw of the others.
PRMT1 inh: blocks human protein arginine methyltransferase 1; Q99873; recombinant PRMT1, activity-based probe fluorescence polarization; inhibition, % at 2.79 µM; 1.3% of 370,000 active;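 active = inhibition above about 21% made by adding two undisclosed values, limit read from the data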
Target sequence (Q99873 whole entry, looked up): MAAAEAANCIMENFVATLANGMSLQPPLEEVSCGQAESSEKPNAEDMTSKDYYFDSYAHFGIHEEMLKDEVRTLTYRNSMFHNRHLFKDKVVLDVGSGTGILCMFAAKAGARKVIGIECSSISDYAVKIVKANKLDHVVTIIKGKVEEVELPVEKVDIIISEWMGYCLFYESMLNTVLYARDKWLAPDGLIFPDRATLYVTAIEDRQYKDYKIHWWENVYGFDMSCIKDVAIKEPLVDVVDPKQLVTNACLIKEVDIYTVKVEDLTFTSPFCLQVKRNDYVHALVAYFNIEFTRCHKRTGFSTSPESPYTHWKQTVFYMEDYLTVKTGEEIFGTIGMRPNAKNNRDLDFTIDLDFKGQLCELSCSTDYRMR
TLR9-MyD88 block: TLR9-MyD88 interaction inhibition | Q9NR96+Q99836 | CHO BLA complementation TLR9-MyD88, CCF4 FRET ratio | inhibition, % at 4.98 µM | 0.21% of 340,000 active;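 active = inhibition above the mean over all tested compounds plus 3 SD, cut at about 21% in these data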
Exocytosis inh: lytic granule exocytosis inhibition | TALL-104 LAMP-1 surface exposure, flow cytometry; cells stimulated with thapsigargin and PMA | inhibition, % at 10 µM | 0.66% of 360,000 active | AID 651702;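 active = inhibition above about 55%, limit read from the data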
NOD2-RIPK2 inh: inhibitors of human NOD2-RIPK2 interaction; AID 624267; inhibition, % at 4.98 µM; 0.38% of 360,000 active; O43353; CHO BLA complementation NOD2-RIPK2, CCF4 ratio; in the data active = inhibition above about 21%
ABHD5-PLIN5 inh: inhibitors of human ABHD5-perilipin-5 interaction | Q00G26+Q8WTS1 | Split G. princeps luciferase complementation, luminescence, 4 h | inhibition, % at 4 µM | 0.78% of 360,000 active;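 active = inhibition above the mean inhibition across every tested compound plus 3 SD, cut at about 22% in these data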
TLR4 MyD88 comp: TLR4-MyD88 interaction inhibition in cells. O00206+Q99836. HeLa CL3-4 TLR4/MyD88 BLA complementation, FRET ratio. inhibition, % at 8.4 µM. 0.18% of 200,000 active. AID 861; in the data active = inhibition above about 25%
ABHD5 PLIN5 conf: ABHD5-PLIN5 interaction inhibition, confirmed. AID 651612. biochemical ABHD5-PLIN5 interaction, luminescence. 67% of 2,200 active. shares compounds with ABHD5-PLIN5 inh. inhibition, % at 4 µM; in the data active = inhibition above about 23%
HNF4 split-luc: HNF4 split-luciferase signal hit, counter-screen; shares compounds with ABHD5-PLIN5 inh; HNF4 dimerization, luminescence, biochemical; inhibition, % at 4 µM; 77% of 2,200 active; AID 651674;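 active = mean inhibition across replicate wells exceeding the computed hit threshold, cut at about 13% in these data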;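 note: light from luciferase halves that rejoin when HNF4 fusion proteins dimerize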
Of the large screens only hits and unclear results are named; the others gave an inactive call (follow-up assays come after a bar, where shown).

COc1ccc(NC(=O)C(c2ccnc3ccccc23)n2c(=O)c(-c3ccco3)nc3ccccc32)cc1 (configuration not stated)	ABHD5-PLIN5 inh 35.6 (no result: TLR9-MyD88 block, TLR4 MyD88 comp) | ABHD5 PLIN5 conf 25.5 | HNF4 split-luc inactive
CN1C(=O)[C@@]2(O[C@H]3[C@H]4C=C[C@@H]([C@H]5C(=O)N(Cc6ccccc6)C(=O)[C@@H]45)N3C3=C2C(=O)CC3)c2ccccc21	none (no result: TLR9-MyD88 block, Exocytosis inh, NOD2-RIPK2 inh, ABHD5-PLIN5 inh, TLR4 MyD88 comp)
COc1ccc(C(C(=O)Nc2ccc3c(c2)OCCO3)n2c(=O)c(-c3ccco3)nc3ccccc32)cc1 (configuration not stated)	ABHD5-PLIN5 inh 78.5 (no result: TLR9-MyD88 block, TLR4 MyD88 comp) | ABHD5 PLIN5 conf 38.4 | HNF4 split-luc inactive
N#Cc1ccc(C(C(=O)NC2CCCCC2)n2c(=O)c(-c3ccco3)nc3ccccc32)cc1 (configuration not stated)	PRMT1 inh 22.4, ABHD5-PLIN5 inh 82.3 (no result: TLR9-MyD88 block, TLR4 MyD88 comp) | ABHD5 PLIN5 conf 84.0 | HNF4 split-luc 31.6
O=C(Nc1ccc2c(c1)OCCO2)C(c1ccccc1F)n1c(=O)c(-c2ccco2)nc2ccccc21 (configuration not stated)	ABHD5-PLIN5 inh 26.3 (no result: TLR9-MyD88 block, TLR4 MyD88 comp) | ABHD5 PLIN5 conf 32.0 | HNF4 split-luc inactive
COc1ccc(N2CC(C(=O)NCc3nnnn3-c3ccc(C)c(C)c3)CC2=O)cc1 (configuration not stated)	none (no result: TLR4 MyD88 comp)
COc1cc(/C=C/C(=O)c2ccc(F)cc2)cc(OC)c1OC	ABHD5-PLIN5 inh 37.6 | ABHD5 PLIN5 conf 68.0 | HNF4 split-luc 53.4
COc1ccc(NC(=O)C(c2ccc(C#N)cc2)n2c(=O)c(-c3ccco3)nc3ccccc32)cc1 (configuration not stated)	ABHD5-PLIN5 inh 23.6 (no result: TLR9-MyD88 block, TLR4 MyD88 comp) | ABHD5 PLIN5 conf 22.4 | HNF4 split-luc inactive
O=[N+]([O-])c1ccccc1S(=O)(=O)Nc1ccc(S(=O)(=O)N2CCCC2)cc1	ABHD5-PLIN5 inh 33.2 (no result: TLR4 MyD88 comp) | ABHD5 PLIN5 conf 34.5 | HNF4 split-luc 47.9
O=C(Cc1ccc2c(c1)OCO2)N1CCC(n2nc(-c3ccccc3)oc2=O)CC1	none (no result: TLR9-MyD88 block, Exocytosis inh, NOD2-RIPK2 inh, ABHD5-PLIN5 inh, TLR4 MyD88 comp)
COc1ccc(NC(=O)C(c2ccccc2)n2c(=O)c(-c3ccco3)nc3ccccc32)cc1 (configuration not stated)	ABHD5-PLIN5 inh 23.3 (no result: TLR9-MyD88 block, TLR4 MyD88 comp) | ABHD5 PLIN5 conf 32.7 | HNF4 split-luc inactive
COc1ccc(/C=C/C(=O)c2ccc(C(=O)/C=C/c3ccc(OC)c(OC)c3)cc2)cc1OC	ABHD5-PLIN5 inh 55.1 (no result: TLR4 MyD88 comp) | ABHD5 PLIN5 conf 98.0 | HNF4 split-luc 90.8
NC(=O)c1ccc(NC(=O)COC(=O)c2ccccc2SCC(=O)N2CCCC2)cc1	none (no result: TLR4 MyD88 comp)
CC(=O)OCCNc1cc(N2CCN(C)CC2)c2noc3c2c1C(=O)c1ccccc1-3	none
COc1ccc(NC(=O)C(c2ccc(OC)cc2)n2c(=O)c(-c3ccco3)nc3ccccc32)cc1 (configuration not stated)	ABHD5-PLIN5 inh 42.1 (no result: TLR9-MyD88 block, TLR4 MyD88 comp) | ABHD5 PLIN5 conf 38.5 | HNF4 split-luc inactive
Cc1ccc(SCCN2CCC(C(C)(C)C)CCC2=O)cc1 (configuration not stated)	none (no result: TLR4 MyD88 comp)
O=c1c2ccccc2[nH]c2ccc(F)cc12	none
CC(c1nc2ccccc2[nH]1)n1c(=O)c(-c2ccco2)nc2ccccc21 (configuration not stated)	ABHD5-PLIN5 inh 52.0 (no result: TLR9-MyD88 block, TLR4 MyD88 comp) | ABHD5 PLIN5 conf 40.8 | HNF4 split-luc inactive
Cc1ccc(C(=O)/C=C/c2ccc3ncccc3c2)cc1	ABHD5-PLIN5 inh 37.6 (no result: TLR4 MyD88 comp) | ABHD5 PLIN5 conf 78.0 | HNF4 split-luc 78.2
CC(=O)C1=C(C)NC(C)=C(C(C)=O)C1c1ccc(-c2ccccc2Cl)o1	ABHD5-PLIN5 inh 51.8 | ABHD5 PLIN5 conf inactive | HNF4 split-luc 38.4
CCCN(C(=O)c1cccs1)c1c(N)n(Cc2ccccc2)c(=O)[nH]c1=O	none (no result: TLR4 MyD88 comp)
CCCCc1c(-c2ccccc2OC)ncn1Cc1cccc(C)c1	none (no result: TLR9-MyD88 block, Exocytosis inh, NOD2-RIPK2 inh, ABHD5-PLIN5 inh, TLR4 MyD88 comp)
